Assay results: the supplement of paper PMC10105736
A number with no mark means an inactive call.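 How the source made its calls: active = MAPPIT score above the 99th percentile of random reference set scores in the same batch; inactive = at or below it.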

What was measured:
Assay in all cases: MAPPIT interaction score (arbitrary units); higher = stronger binary interaction signal, active = hit call of the paper
CG17991 = conditions: MAPPIT configuration: N-C; pair source set: screen_4
park = conditions: MAPPIT configuration: N-C; pair source set: screen_4
CG1971 = conditions: MAPPIT configuration: N-N; pair source set: Curagen_high_conf
CG9986 = conditions: MAPPIT configuration: N-N; pair source set: Curagen_low_conf
Mdr49 = conditions: MAPPIT configuration: N-N; pair source set: Lit-BS-16
PAN3 = conditions: MAPPIT configuration: N-N; pair source set: Curagen_low_conf
CG2017 = conditions: MAPPIT configuration: N-N; pair source set: screen_1
CG2021 = conditions: MAPPIT configuration: N-N; pair source set: DPIM
CG2199 = conditions: MAPPIT configuration: N-N; pair source set: Curagen_low_conf
Paics = conditions: MAPPIT configuration: N-N; pair source set: DPIM
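Further: HEK293T cells with Epo stimulation, STAT-responsive firefly luciferase reporter, fold induction versus unstimulated cells divided by the larger fold induction of two negative controls lacking either bait or prey.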

B1: CG5532 (protein)
chain: MPVDWFGYVYAATVAAGGIMGYAKAGSIPSLGAGLAFGALLGYGAHLNSQDTPRPLLQLGTSLFLAGLMGARWNRSGKLMPAGMVCMLSVAALVKNLATYNRYLMPAGTKAP
Question: What does the source list for B1?
Answer: MAPPIT interaction score (CG17991): 0.124; MAPPIT interaction score (park): 0.413

B2: CG2678 (protein)
chain: MMHSAKNVCRTCMDETGTLVDIFANVRDPVLDEPEMSLSHILARCTERPVKRGDLLPQFICVSCVLAVQNAFRFKWQSEQSYQHFFRVLNQSGAPENQVHLAACNGDKNQIINQKMQLKSDRQQDTQQMTKTQKPDDDLSQKQTLQAKLQEGNIDGPPESFTLHPRKRTCRTEEQADMIPKEATRSTKMICDADGYYNCPHCSKRFCSQTQLRTHITDLCNRCPYCPRTYMQKSNLKRHLRNHLSKPAHKCFHCSKAFMRKDHLKRHLRTHDSDGPLSCSQCSAVFIEHVQLEIHRREHKQRPGSSKSESTKDPDSDDSDQAQDLKPKWTKNTFNGTCSIPPMLKPKPICDICQKKFSSVYALKRHMLTHNRQHHLKKCTYCSEEFKTEKHLKRHERGHMGDLFRCEFCSLVFVDVNYLRKHKKRIHSNNVIAM
Question: B2 was tested. Which MAPPIT interaction score (CG1971) did it give?
Answer: -0.147

Question: What about the MAPPIT interaction score (CG9986) of the same binder?
Answer: -0.191

Question: And the MAPPIT interaction score (Mdr49)?
Answer: -0.0532

Question: And the MAPPIT interaction score (PAN3)?
Answer: -0.0312

B3: bin3 (protein)
chain: MEKRLSDSPGDCRVTRSTMTPTLRLDQTSRQEPLPQQPDNGPAAAPGKSKSPTPLPGKSQAAQHHQFRAPQQQQGPKNRNKAWSKRQHKAGGKHNPSACVGASSGQAQSTGSSVIAATLLPTAASAHKADLENIQNIHNKNLTAGGGVNHHGNAGTAHHGGGGGAGAHHAAAGGHHHHHNTRLAQNAAAGGASGGGTIQMHKKMLRGHHHHVLCAGNNANHTCCLVTGCNGSSIGGVGVAGSGGATASAGGGGASCKEAQSCKDTSSLSGNSSIAGSAGAGNAVHYCCGRSKFFLPEKRLRKEVIVPPTKFLLGGNISDPLNLNSLQNENTSNASSTNNTPATTPRQSPITTPPKVEVIIPPNIHDPLHLLDPVDSMEYEKQLTSPMKRAGPGGGMLHHRQHHYRTRKNRKRRRFDSNNTSHAGDEGGVGSELTDEPPLPAATSSLAASPVAAPLNVGGSLLLSESAAPAPGETAEMGQQQEQAHVHSPQSASTTTTAAEMPTPTPTSAAAATATAEHKEQSAPAPTATSSPQRQQQHVAAAAEELPTPETSAAAETPAEEMLLSCSATSASLVASTLAERRASRDLRLDLSSTCYGVGGTGLSFGGSISSSVGSSFGGGGRKRKISESSTSQKSKKFHRHDAMDKIVSPVVPQPGAWKRPPRILQPSGARKPSTRRSTSVSESELLSPVEEQPPKQLPLIGVEIPRDDTPDLPDHGLGSPLSTTSGATSHTAGEQDSLAGVDISMGDTLGSGVVGKAPLTSSLMLEPAKIPPIKMLPKFRADGLKYRYGNFDRYVDFRQMNEFRDVRLQVFQRHVELFENKDILDIGCNVGHMTITVARHLAPKTIVGIDIDRELVARARRNLSIFVRIPKEEKLLEVKAEPTVDAKANIAVKDETSGAAHKKTRRGKRRRKVHQGIHHHHHHHHDLEQLQQQQKLNSLLVKPHEFFPISFPLTYGRIPRILSSSKSPNMLGNKNQFPANVFFRHTNYVLKDESLMASDTQQYDLILCLSVTKWIHLNFGDNGLKMAFKRMFNQLRPGGKLILEAQNWASYKKKKNLTPEIYNNYKQIEFFPNKFHEYLLSSEVGFSHSYTLGVPRHMNKGFCRPIQLYAKGDYTPNHVRWSDAYYPQTPYEAYRGIYATLPVHRMGGGGSSAGGSNSGHAQMLHLSSSSRSQNYDTPHYAGSASGSASCRQTPMYQPTYNPLETDSYQPSYDMEYLNHMYVFASPLYQTVWSPPASLRKSSSHTPVFGSVRDAELDGDGSGGGGSGGGSYHRHVYPPNDDTCSPNANACNAFNSIRDADTDDSNQLPGGSRRHVYATNCGESSSSPQVNHHDAVGEFVDGLMDDEQKSSTGGGTGGAAYCDLSDA
Question: For B3, which MAPPIT interaction score (CG2017) is on record?
Answer: 0.262

B4: MP1 (protein)
chain: MEPHFFFTVLWMLLMGTSSTYAQEIFGYCRTPDENSGTCINLRECGYLFELLQSEEVTEQDRRFLQASQCGYRNGQVLEKHFCFTNVQICCANSRMRNQQPQWGNHPQPTQTTKPTKRSGTKLLPMAPNCGENFGDRVVGGNETTKREFPWMALIEYTKPGNVKGHHCGGSLINHRYVLTAAHCVSAIPSDWELTGVRLGEWDASTNPDCTVGKNGRRDCNEPYVDYPVEERIPHPQYPGNSRDQLNDIALLRLRDEVQYSDFILPVCLPTLASQHNNIFLGRKVVVAGWGRTETNFTSNIKLKAELDTVPTSECNQRYATQRRTVTTKQMCAGGVEGVDSCRGDSGGPLLLEDYSNGNSNYYIAGVVSYGPTPCGLKGWPGVYTRVEAYLNWIENNVRA
Question: Which MAPPIT interaction score (CG2021) does the source give for B4 here?
Answer: -0.105

B5: Hel25E (protein)
chain: MADNDDLLDYEDEEQTETTAVENQEAPKKDVKGTYVSIHSSGFRDFLLKPEILRAIVDCGFEHPSEVQHECIPQAVLGMDILCQAKSGMGKTAVFVLATLQQLEPSDNNTCHVLVMCHTRELAFQISKEYERFSKYMPTVKVAVFFGGMAIQKDEETLKSGTPHIVVGTPGRILALIRNKKLNLKLLKHFVLDECDKMLEQLDMRRDVQEIFRSTPHGKQVMMFSATLSKDIRPVCKKFMQDPMEVYVDDEAKLTLHGLQQHYVNLKENEKNKKLFELLDVLEFNQVVIFVKSVQRCVALSQLLTEQNFPAIGIHRGMTQEERLNRYQQFKDFQKRILVATNLFGRGMDIERVNIVFNYDMPEDSDTYLHRVARAGRFGTKGLAITFVSDENDAKILNEVQDRFDVNISELPEEIDLSTYIEGR
Question: What does the source list for B5?
Answer: MAPPIT interaction score (CG2199): -0.422; MAPPIT interaction score (Paics): 1.6
